Measurements: PubChem BioAssay (NCI)
This is part of a sample that, as a whole, favours compounds with a hit. Of some 83,000 tested, about 20% had one in any assay.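 How to read the values: 0–100, growth inhibition (40 = 60% inhibited); 0, no net growth; -100 to 0, cell death (-40 = 40% of starting cells died; -100 = all dead).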 Unmarked numbers belong to inactive results. Active and inactive are the calls of the source. How the source made its calls: active means growth percent below 10; inactive means the rest.

Key:
Assay in all cases: NCI-60 one-dose screen, 48 h (100 = growth as untreated, 0 = no growth, -100 = all killed)
Conditions in all cases: 10 µM unless noted
[1] = tested on: SN12C renal
[2] = tested on: UO-31 renal
[3] = tested on: TK-10 renal
[4] = tested on: ACHN renal
[5] = tested on: CAKI-1 renal
[6] = tested on: A498 renal
[7] = tested on: CCRF-CEM leukemia
[8] = tested on: MOLT-4 leukemia

SMILES | growth [1] [%] | growth [2] [%] | growth [3] [%] | growth [4] [%] | growth [5] | growth [6] | growth [7] | growth [8] [%]
Nc1nc(N)c2c(n1)NC(c1sc(Cl)nc1Cl)CC(c1ccccc1)=N2 (centres undefined) | 48.7 | 46.6 | 70.8 | 61.5 | 44.8% | 19.7% | 38.9% | 26
CCCCn1cnc(-c2cc(-c3ccccc3)cc(C(F)(F)F)c2)n1 | 98.2 | 87.9 | 102 | 106 | 91.5% | 70.9% | 97.1% | 88.8
COc1ccc2[nH]cc(C(c3ccc(Cl)cc3)N3CCCC3)c2c1 (centres undefined) | 109 | 59 | 87.6 | 93.1 | 89.4% | 87% | 70.2% | 75.1
COc1ccccc1NC(=O)OCC12COCN1COC2 | 100 | 94.9 | 108 | 102 | 100% | 80.5% | 102% | 95.9
COc1ccc(-c2cnc3ccnn3c2-c2cc(OC)c(OC)c(OC)c2)cc1 | 42 | 48.3 | 59.6 | 47.3 | 46.5% | -5.57% (active) | 16.3% | 46.7
COc1ccc(C2CC(c3cccc(Nc4ccnc5cc(Cl)ccc45)c3)=NN2c2ccccc2)cc1 (centres undefined) | 81.3 | 77.4 | 111 | 58.8 | 19.9% | 55.7% | 57.9% | 64.3
Nc1nc(N)c2c(n1)NC(c1sc(Cl)nc1Cl)CC(c1ccc3c(c1)OCO3)=N2 (centres undefined) | 35.2 | 30.4 | 50.6 | 45 | 26.5% | -2.91% (active) | 11.1% | 25.3
COc1ccc(/C=C2\N=C(c3cccnc3)N(c3ccccc3)NC2=O)cc1 | 105 | 82.2 | 101 | 115 | 97.6% | 71.8% | -21.1% (active) | 85.6
COc1ccc(C2CC(c3cccc(Nc4ccnc5cc(Cl)ccc45)c3)=NN2c2ccc(Cl)cc2)cc1 (centres undefined) | 89.7 | 50.1 | 93.6 | 50.5 | 1.94% (active) | 49.7% | 53.5% | 
NC(=O)c1noc(C(=O)c2ccccc2)c1N | 99.7 | 90.2 | 92.5 | 99.6 | 98.6% | 72% | 98.8% | 95.1
